# According to PubChem BioAssay (Tox21):
# Active and inactive are the calls of the source. The call rests on the fitted dose curve; in most records, active means well fitted curve in the direction sought with a large enough effect in the repeat runs; inconclusive means weak or mixed curves; inactive means flat fitted curve, though single readings scatter.
# Assay: qHTS assay to test for compound auto fluorescence at 460 nm (blue) in HEK293 cell free culture (AID 720681)
# Details: cell-free medium, autofluorescence 405/460 nm (blue); series mostly up to 91.3 µM
# From the text: U.S. Tox21 Program National Center for Advancing Translational Sciences [NCATS] NIH Chemical Genomics Center [NCGC] U.S. Environmental Protection Agency [EPA] National Institutes of Environmental Health Sciences [NIEHS] National Toxicology Program [NTP] U.S. Food and Drug Administration [FDA] Tox21 Assay Overview: Compound auto fluorescence often interferes with screening of the compound library against various biological targets and signaling pathways. Some of these compounds may have fluorophoric properties. Such properties may interfere with the assay outputs resulting in false positives and/or negatives. To decrease such complications and ensure the compound activities are relevant in terms of biological response, the Tox21 10K compound library was screened for auto fluorescence. From the fluorophores used as reporter signals in our screening assays, the auto fluorescence equivalencies of compounds against three fluorophores have been evaluated: Triamterene, Fluorescein and Rose Bengal sodium for blue, green and red fluorescence, respectively. The fluorescence intensities were measured using Excitation/Emission wavelengths at 405/460nm, 485/535nm and 540/590nm for blue, green and red labels, respectively. This assay includes the blue fluorescence data.
# Tox21 Assay Protocol Summary: 5 uL of culture medium (DMEM containing 10% FBS) per well was dispensed into black wall/clear bottom 1536-well plates using a Multidrop Combi Dispenser (ThermoFisher Scientific, Waltham, MA). After 23 nL compound or DMSO vehicle was transferred into assay plate by a pintool work station (Kalypsys, San Diego, CA), fluorescence intensities in the assay plates were measured by an Envision (PerkinElmer, Shelton, CT) plate reader using three labels for measuring blue, green and red fluorescence at […] 460, 535 and 590nm respectively.
row,SMILES,outcome
1,C=CCCCCCCCCC(=O)O,inactive
2,CCOC(=O)n1ccn(C)c1=S,inactive
3,CNC(=S)N(C)C,inactive
4,COc1ccc(CCC(C)=O)cc1,inactive
5,Cc1ccc([N+](=O)[O-])cc1S(=O)(=O)O,inactive
6,O=C(O)c1ccc(S(=O)(=O)N(Cl)Cl)cc1,inactive
7,CN1C(=O)CC[C@H]1c1cccnc1,inactive
8,CCCCCCCO,inactive
9,c1ccc(Oc2ccccc2)cc1,inactive
10,O=S(=O)(O)c1ccc(N=Nc2c(O)ccc3cc(S(=O)(=O)O)ccc23)cc1,inactive
11,CN(C)c1ccc(O)c2c1C[C@H]1C[C@H]3[C@H](N(C)C)C(=O)C(C(N)=O)=C(O)[C@@]3(O)C(=O)C1=C2O,inactive
12,C=CC(C)CCCC(C)(C)O (stereo not given),inactive
13,COCCCN,inactive
14,N#Cc1ccccc1,inactive
15,C=CC(=O)OCCC(=O)O,inactive
16,CCCCCCCCCCCC(=O)OC,inactive
17,CC(=O)OCc1ccccc1,inactive
18,CC(=O)OCc1ccco1,inactive
19,COCCOC(=O)c1ccccc1C(=O)OCCOC,inactive
20,CC(=O)OC1CC(C)OC(C)O1 (stereo not given),inactive

row,SMILES,outcome
1,O=C1CCCC1,inactive
2,CC(=O)Oc1ccc(C)cc1,inactive
3,O=C(OCC1CCC2OC2C1)C1CCC2OC2C1 (stereo not given),inactive
4,CCO[Si](CCCN)(OCC)OCC,inactive
5,O=c1[nH]cnc2[nH]ncc12,inactive
6,COC(=O)CCCC(=O)OC,inactive
7,Cc1ccc2ncccc2c1,inactive
8,O=C(O)c1cc2ccccc2cc1O,inactive
9,O=C(O)c1ccc(C(=O)O)c(C(=O)O)c1,inactive
10,COc1ccc(N)c(C)c1,inactive
11,CC1(C)S[C@@H]2[C@H](NC(=O)COc3ccccc3)C(=O)N2[C@H]1C(=O)O,inactive
12,CC1(C)CC(N)CC(C)(CN)C1 (stereo not given),inactive
13,Brc1ccc(Br)c(Br)c1,inactive
14,CC(=O)CCC=C(C)C,inactive
15,C[C@]12CC[C@@H]3c4ccc(O)cc4CC[C@H]3[C@@H]1C[C@@H](O)[C@@H]2O,inactive
16,CCCCCCCCCCO,inactive
17,Cc1ccc(S(=O)(=O)N=C=O)cc1,inactive
18,O=C1c2ccccc2CCc2ccccc21,inactive
19,COc1ccc([N+](=O)[O-])cc1N,inactive
20,Nc1ccc(Cl)c(N)c1,inactive
